Screening data deposited in PubChem BioAssay by SRMLSC.
The list is not random: actives were taken first. Their share in the collection is about 6.8%.
NADH enzymes = inhibitors of PK/LDH coupling enzymes, profiling panel, artefact control, biochemical, MLSMR library. coupled PK/LDH NADH assays, four targets. IC50, µM (doses to about 10 µM), inactives show at the highest dose inhibition. 65,000 compounds, 0.02% hits. AID 774, 2007;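 active = single-dose screening hits from any of four coupled enzyme assays that gave an IC50 when retested across doses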;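 also: the DPM-DC format reads NADH fluorescence rather than 340 nm absorbance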
Spn DPM-DC inh = S. pneumoniae DPM-DC inhibitors, primary screen, biochemical, PK/LDH-coupled NADH fluorescence. calls only at 10 µM. 65,000 compounds, 0.49% hits. AID 556, 2006. purified DPM-DC;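 active = the 320 compounds with the highest percent inhibition in the single-dose primary screen, excluding strongly autofluorescent ones, cut at about 32% in these data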;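 also: kinetic rate of NADH fluorescence loss reporting ADP formed by the decarboxylase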
Spn MK inh = S. pneumoniae MK inhibitors, primary screen, biochemical, PK/LDH-coupled NADH absorbance. purified MK, PK/LDH-coupled NADH absorbance 340 nm. 65,000 compounds, 0.48% hits. mevalonate kinase [Streptococcus pneumoniae D39]. inhibition, % at 10 µM. AID 555, 2006;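 active = ranked among the strongest by inhibition in the single 10 µM screen, a fixed top-ranked set picked for dose follow-up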
Autofluor 339 = intrinsic fluorescence of library compounds, ex339/em460 – biochemical, MLSMR library, data from DPM-DC assay, artefact control, profiling panel | compound autofluorescence, ex339/em460 nm, NADH buffer; hits give high values; 1 = no-compound wells, NADH background | 65,000 compounds, 5.5% hits | AID 709, 2007 | fluorescence fold increase at 10 µM;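 active = at 10 µM, mean starting fluorescence two-fold or more over control wells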;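 also: signal is the first read of a kinetic run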
A340 absorber = compound light absorbance at 340 nm, profiling panel, artefact control, biochemical, MLSMR library, data from PS, PMK, MK assays; compound absorbance at 340 nm, fold over control; fold change at 10 µM; 65,000 tested, under 10 active;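 active = at 10 µM dose, initial 340 nm absorbance at least 2 fold that of control wells; inactive = change under 2 fold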;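 also: initial absorbance extrapolated from kinetic A340 decline of NADH oxidation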
PMK inhibit = S. pneumoniae PMK inhibitors, primary screen, biochemical, mevalonate pathway, pilot trial included | phosphomevalonate kinase (Streptococcus pneumoniae D39) | purified PMK, PK/LDH-coupled NADH absorbance 340 nm | inhibition, % at 10 µM | 65,000 compounds, 0.49% hits | AID 539, 2006;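 active = top-ranked compounds by inhibition in the single 10 µM screen, taking a fixed number of the strongest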;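 also: 0% = full reaction with DMSO carrier and 100% = background rate without enzyme reaction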
Numbers without * were called inactive; i = inactive; . = no result shown; + = active, no number.

SMILES | NADH enzymes | Spn DPM-DC inh | Spn MK inh | Autofluor 339 | A340 absorber | PMK inhibit
CCOc1ccc(-n2ccnc2SCC(=O)NCc2ccc3c(c2)OCO3)cc1 | 3% | i | 0 | 1.1 | 1 | 8
O=C1CCCC2=C1C1(CCCC1)N=C(Nc1nc3ccccc3s1)N2 | 6% | i | 3 | 2* | 1 | 3
Cc1cc(C)c2cc(CN(CCO)C(=O)Nc3ccc(F)cc3)c(=O)[nH]c2c1 | 5% | i | 8 | 1.2 | 1 | 6
CCn1c(=O)cc(SCC(=O)Nc2ccccc2N2CCN(C)CC2)c2ccccc21 | 5% | i | 0 | 1.2 | 1 | 15
CN(C)c1ccc(-c2nn3c(-c4ccc(Cl)cc4)nnc3s2)cc1 | 1% | i | 2 | 1.3 | 1 | 0
CCOC(=O)Cc1c(C)c2c(O)cc(O)cc2oc1=O | 4% | . | 5 | 2.4* | 1.1 | 0
CCOc1ccccc1CN(Cc1ccco1)S(=O)(=O)c1ccc(-n2cnnn2)c(OC)c1 | 3% | i | 7 | 1 | 1 | 8
Cc1cc(NC(=O)c2ccc3c(c2)C(=O)N(C2CCCCC2)C3=O)no1 | 4% | i | 1 | 1.1 | 1 | 0
CCCCOc1ccccc1C1C(C(=O)OC)=CN(CC)C=C1C(=O)OC | 7% | . | 10 | 2.2* | 1.1 | 3
Cc1cc(/C=N/n2cnnc2)c(C)n1-c1cc(Cl)ccc1Cl | 6% | i | 2 | 1.1 | 1.1 | 11
COc1ccc(C2(C(=O)NCCCN(C)C)CCOCC2)cc1 | 1% | i | 4 | 1.1 | 1 | 0
O=C(NCc1ccccc1)NC1CC2CCC(C1)N2Cc1ccco1 (stereo not drawn) | 4% | i | 2 | 0.96 | 1.1 | 10
Cc1ccccc1CN1CCN(CC(=O)NCc2ccc3c(c2)OCO3)C1=O | 6% | i | 0 | 1.1 | 0.97 | 17
CC(Oc1ccc(Cl)cc1Cl)c1nc(-c2ccccn2)no1 (stereo not drawn) | 4% | i | 2 | 1.1 | 1 | 11
Cc1ccc(O)c(CC(C)C)n1 | 3% | i | 2 | 2* | 1.1 | 0
COc1ccc(C2C(=O)N(C3CCCCC3)CC(=O)N2CCc2ccccc2)cc1OC (stereo not drawn) | 9% | i | 0 | 1 | 1 | 26*
CC(C)C(NC(=O)OC(C)(C)C)C(=O)N1CCCC1C(=O)NC(Cc1ccccc1)C(N)=O (stereo not drawn) | 4% | i | 0 | 1 | 0.99 | 13
O=C(NC1CCCC1)c1cnn2c(C(F)(F)F)cc(-c3ccc4c(c3)OCO4)nc12 | 9% | i | 0 | 2.1* | 1.1 | 15
CCOc1cc(S(=O)(=O)NCC2OCCc3ccccc32)c(OCC)cc1-n1cnnn1 (stereo not drawn) | 0% | . | 0 | 3.9* | 1.1 | 0
Cc1ccccc1Cn1c(=N)n(CC(=O)c2ccco2)c2ccccc21 | 3% | i | 3 | 1.1 | 1 | 5
Cc1ccc2c(CC(=O)Nc3nc(C)cs3)coc2c1 | 3% | i | 6 | 1.1 | 0.97 | 3
COCCn1c(=N)c(C(=O)NCCc2ccccc2)cc2c(=O)n3cccc(C)c3nc21 | 1% | . | 2 | 2.5* | 1.1 | 0
NC(=O)CCc1c[nH]c2ccccc12 | 4% | i | 6 | 1.2 | 1 | 5
COc1ccc(N2CCN(c3nc4c(c(=O)[nH]c(=O)n4C)n3CCCc3ccccc3)CC2)cc1 | 2% | i | 1 | 1 | 0.98 | 0
CC(NC(=O)OC(C)(C)C)C(=O)Oc1ccc2ccc(=O)oc2c1 (stereo not drawn) | 3% | . | 6 | 2.3* | 1 | 0
SMILES | NADH enzymes | Spn DPM-DC inh | Spn MK inh | Autofluor 339 | A340 absorber | PMK inhibit
N#Cc1nc(-c2cccs2)oc1NCCc1ccccc1 | 3% | . | 0 | 2.5* | 0.99 | 10
COc1ccccc1NC(=O)c1ccc(NC(=O)CSc2nnnn2C)cc1 | 4% | i | 0 | 1 | 0.97 | 21
COc1ccc2[nH]c(=O)c(CN(C(=O)C3CCCO3)c3ccc(C)cc3)cc2c1 (stereo not drawn) | 17% | i | 11 | 2.9* | 1.1 | 15
O=c1c2ccccc2sn1-c1ccc(S(=O)(=O)N2CCCCC2)cc1 | 11% | + | 10 | 1 | 1 | 10
CCC(=O)Nc1nc2ccccc2n1Cc1ccc(C)cc1 | 0% | i | 0 | 1.1 | 1 | 0
c1ccc2c(c1)NC1(CCCCC1)n1c-2nc2ccccc21 | 6% | . | 11 | 3.7* | 1.1 | 0
CCOC(=O)CCSc1nc(C)c2ccccc2n1 | 3% | i | 0 | 1.2 | 1.1 | 9
CN(C(=O)C1CCOC1)c1nnc(-c2ccccn2)s1 (stereo not drawn) | 2% | i | 0 | 1.2 | 1.1 | 0
CCOCCCNC(=O)C1CCN(S(=O)(=O)N(CC(C)C)CC(C)C)CC1 | 4% | i | 0 | 1 | 0.96 | 26*
COCCn1cc(C(=O)N2CCCC(C)C2)c2c3ccccc3n(C)c2c1=O (stereo not drawn) | 10% | . | 8 | 4.5* | 1 | 12
N#Cc1nc(-c2ccc(OCc3ccccc3)cc2)oc1N1CCOCC1 | 11% | i | 17 | 1.9 | 1 | 15
COc1ccc(-c2nc3n(c(=O)c2C#N)CCCS3)cc1 | 8% | i | 5 | 2* | 1.1 | 0
CCOc1ccc2cc(C#N)c(SCC(=O)N3CCCC3)nc2c1 | 8% | i | 13 | 2.1* | 1 | 9
COc1cccc(CNCc2ccccn2)c1OC | 22% | i | 53* | 1.1 | 1 | 12
CCOC(=O)c1sc2nc(N3CCCC3)c3c(c2c1N)CC(C)(C)OC3 | 2% | . | 6 | 3* | 1 | 1
COc1cccc(C(=O)N(Cc2cc3cc(C)ccc3[nH]c2=O)CC2CCCO2)c1 (stereo not drawn) | 7% | i | 7 | 1.8 | 1.1 | 9
Cc1c(-c2cccs2)[n+](=O)c2c(n1[O-])CCCCC2 | 3% | i | 8 | 1.1 | 1.1 | 0
COc1ccccc1-n1cc(C(=O)NCC(=O)N2CCN(c3ccccn3)CC2)c2ccccc2c1=O | 1% | i | 4 | 1.2 | 1 | 0
CCCCN(C(=O)NC(=O)C1=C(N2CCOCC2)/C(=C/c2ccccc2)CC1)S(C)(=O)=O | 5% | . | 9 | 2.1* | 1.1 | 0
O=C(Nc1ccc(OC(F)(F)F)cc1)C1CCCN(S(=O)(=O)c2cccnc2)C1 (stereo not drawn) | 6% | i | 7 | 1.1 | 0.99 | 11
Nc1c(C(=O)Nc2ccccc2)sc2nc(-c3ccco3)ccc12 | 7% | . | 7 | 3.7* | 1.1 | 6
CCOC(=O)CSc1nnc(CNC(=O)c2ccco2)n1C | 4% | i | 0 | 1.2 | 0.99 | 12
